# Where “and” joins values, the source holds several entries; their conditions need not be identical. Identical values can stand only once. Results filed as inconclusive are left out. Entries that show only a call come without a potency. Calls of active or inactive are those of the source. The call rests on the fitted dose curve; in most records, active means well fitted cell-killing curve with a large enough effect in the repeat runs; inconclusive means weak or mixed curves, or effect the other way; inactive means flat fitted curve, though single readings scatter.
# Experiment: qHTS assay to identify small molecule antagonists of the androgen receptor (AR) signaling pathway using the MDA cell line - cell viability counter screen (AID 743041; further: nearly all actives have a fitted effect of over 45% in size)
# Details: MDA-kb2 viability, CellTiter-Fluor, 16 h, cells co-treated with R1881 androgen agonist; series mostly up to 70.3 µM; viability change, negative = cytotoxic: at the top concentration
# In short: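 Cytotoxicity counter screen: MDA-kb2 AR-luc cells, compound + R1881, 16 h, 37C, 0% CO2; CellTiter-Fluor added at 15.5 h, fluorescence read after 30 min.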
# Potency means the concentration at half of the fitted maximal effect.
SMILES,"viability change, negative = cytotoxic",Potency
C#C[C@]1(O)CC[C@H]2[C@@H]3CCc4cc(OC)ccc4[C@H]3CC[C@@]21C,8.21% (inactive),
Nc1ccc(Cl)cc1Cl,,inactive
C[C@]12CC[C@H]3[C@@H](CCC4=CC(=O)CC[C@@]43C)[C@@H]1CC[C@@H]2C(=O)CO,,inactive
COc1ccc(OC)c(C(O)CNC(=O)CN)c1 (centres undefined),,inactive
Cc1cccc(C(=O)O)c1,,inactive
c1ccncc1,,inactive
Oc1ccc(O)cc1,,inactive
CN1C(C(=O)Nc2ccccn2)=C(O)c2ccccc2S1(=O)=O,,inactive
O=C1OC2(c3cc(Br)c(O)c(Br)c3Oc3c2cc(Br)c(O)c3Br)c2c(Cl)c(Cl)c(Cl)c(Cl)c21,,4.33 µM (active) and 37.1 µM (active)
CC(=O)O[C@]1(C(C)=O)CC[C@H]2[C@@H]3C=C(Cl)C4=CC(=O)[C@@H]5C[C@@H]5[C@]4(C)[C@H]3CC[C@@]21C,,inactive
CCCCC(CC)COP(=O)(OCC(CC)CCCC)OCC(CC)CCCC (centres undefined),,inactive
CCCCc1oc2ccccc2c1C(=O)c1cc(I)c(OCCN(CC)CC)c(I)c1,,inactive
CCC(C)(O)CCCC(C)C (centres undefined),,inactive
OC(CCl)CCl,,inactive
O=C(/C=C/C=C/c1ccc2c(c1)OCO2)N1CCCCC1,,inactive
Nc1ncnc2nc[nH]c12,,inactive
O=C(c1ccccc1)c1ccc(O)cc1O,,inactive
Cc1cccc(N(C)C(=S)Oc2ccc3ccccc3c2)c1,,inactive
Cc1c(C(N)=O)cc([N+](=O)[O-])cc1[N+](=O)[O-],,inactive
Nc1ncn([C@@H]2O[C@H](CO)[C@@H](O)[C@H]2O)c(=O)n1,-22.4% (inactive),

SMILES,"viability change, negative = cytotoxic",Potency
C[Si](C)(C)O[Si](C)(C)C,,inactive
CNCCCC12CCC(c3ccccc31)c1ccccc12,,61.1 µM (active)
c1cc(N(CC2CO2)CC2CO2)ccc1OCC1CO1 (centres undefined),-28% (inactive),
S=C(NC1CCCCC1)NC1CCCCC1,,inactive
Cc1[nH]c(=O)c(C#N)cc1-c1ccncc1,2.56% (inactive),
C#C[C@]1(O)CC[C@H]2[C@@H]3CCC4=Cc5oncc5C[C@]4(C)[C@H]3CC[C@@]21C,,inactive
OC1CCCCCCCCCCC1,,inactive
O=C(c1ccc(OCCN2CCCCC2)cc1)c1c(-c2ccc(O)cc2)sc2cc(O)ccc12,,68.7 µM (active) and 61.1 µM (active)
CC(C)OB(OC(C)C)OC(C)C,,inactive
COC(=O)c1ccccc1,7.01% (inactive),
CCCCC/C=C/C=C/C=O,,inactive
CCC(C)c1ccccc1O (centres undefined),,inactive
CCCCNS(=O)(=O)c1ccccc1,,inactive
COc1ccccc1/C=C/C=O,-2.89% [at 95 µM] (inactive),
CC(C)CC(C)(O)C#CC(C)(O)CC(C)C (centres undefined),,inactive
O=C1c2cccc(O)c2C(=O)c2c(O)cccc21,,inactive
O=CCc1ccccc1,,inactive
Cc1ccc(C(=O)c2cc(O)c(O)c([N+](=O)[O-])c2)cc1,-16.6% (inactive),
COc1cccc2c1C(=O)c1c(O)c3c(c(O)c1C2=O)C[C@@](O)(C(=O)CO)C[C@@H]3O[C@H]1C[C@H](N)[C@H](O)[C@H](C)O1,4.54% (inactive),

# Reference: PubChem BioAssay (Tox21)
